Shiga inhibitor – A qHTS for Small Molecule Inhibitors of Shiga Toxin. 9.2% of 290,000 active. inhibition, % at 38.7 µM. Vero cells, Shiga toxin protein synthesis inhibition reporter; in the data active = inhibition mostly above about 28%, no sharp cut-off; inactive = mostly below about 43%; also: 0% is about no effect
Sm TGR block – qHTS Assay for the Inhibitors of Schistosoma Mansoni Peroxiredoxins | purified TGR, DTNB reduction, TNB absorbance 405 nm | Potency, µM (doses to about 114 µM), without a hit: at the highest dose activity change, negative = inhibition, hits mostly inhibitors | 3% of 360,000 active | AID 485364, 2010; active = well fitted inhibition curve with a large enough effect; inconclusive = small, poorly fitted or top-dose-only effect; inactive = no such curve, though single readings can be large or run the other way; also: potency is read from the fitted curve at half-maximal effect; % is scaled to controls: 0 for no effect and ±100 for the full control effect; nearly all actives have a fitted effect of over 60% in size
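First, TGR (20 nM dispensed) and NADPH were mixed with compound. Second, a 15 min room-temperature incubation followed. Third, further NADPH and then DTNB were added to start the reaction. Finally, TNB absorbance was monitored kinetically.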
Cycloheximide cs – Cycloheximide Counterscreen for Small Molecule Inhibitors of Shiga Toxin | max response, % | cell reporter, cycloheximide protein synthesis inhibition counterscreen | 12% of 300,000 active; in the data active = max response mostly above about 13%, no sharp cut-off; inactive = mostly below about 14%; also: read at 38.3 µM for the half of the compounds with a filed dose; 0% is about no effect
FMDV inh – High Throughput Screening for Foot and Mouth Disease Virus Antivirals; 1.2% of 410,000 active; AID 1159524, 2015; FMDV antiviral cell-based qHTS; Potency, µM (top dose mostly 57.9 µM), for inactives: top-dose activity change, negative = inhibition, usual class: inhibitors; calls by dose curve; tested in HEK293T cells; also: read-out not given here; potency is read from the fitted curve at half-maximal effect; % is scaled to controls: 0 for no effect and ±100 for the full control effect; nearly all actives have a fitted effect of over 45% in size
An asterisk follows results filed as active; ? = inconclusive; nt = no result given. Shown are actives, neighbours in structure and some others; about 12% of the full set was active somewhere.

SMILES	Shiga inhibitor	Sm TGR block	Cycloheximide cs	FMDV inh
CC1=C(C(=O)N2CCCCC2)C(c2cccc(Cl)c2)n2c(nc3ccccc32)N1 (configuration not stated)	nt	-1%	nt	-7%
Cc1cc(C)c(C)c(S(=O)(=O)N2CCN(c3ccccn3)CC2)c1C	-1	1%	-3	-5%
O=C(CCCN1C(=O)/C(=C\c2ccco2)SC1=S)Nc1ccc(O)cc1C(=O)O	-1	10µM*	-3	-10%
CCCCNc1cc(N2CCN(C3CCCCC3)CC2)c2noc3c2c1C(=O)c1ccccc1-3	nt	4%	nt	-8%
O=C(Oc1ccc2ccccc2c1)c1cncc(Br)c1	-13	-2%	2	-7%
O=C1N=C(N2CCCCC2)SC1=C1CCCCC1	114*	2%	33*	43%
Cc1oc(-c2ccccc2NC(=O)c2ccccc2)nc1CNC(=O)c1c(-c2ccccc2)noc1C	nt	nt	nt	3%
COC(=O)C(CCSC)NC(=O)c1c(C)oc2ncn(CC(C)C)c(=O)c12 (configuration not stated)	nt	4%	nt	-10%
CN(CC(=O)Nc1ccc(F)c(F)c1F)C(=O)c1cc(-c2ccncc2)nc2ccccc12	nt	-5%	nt	-15%
Clc1ccc(-c2csc(=Nc3cccnc3)n2CCCn2ccnc2)cc1Cl	-13	-27%	-7	32µM*
O=C(NC(=S)Nc1ccc(CN2CCOCC2)cc1)c1ccccc1[N+](=O)[O-]	2	-24%	13	9%
COc1ccc(-n2cccc2C=O)cc1	19	2%	-1	-4%
COc1ccc(C(=O)NCCNC(=O)c2ccc(OC)cc2)cc1	nt	nt	nt	2%
CCOC(=O)c1c(C)[nH]c(CCC(=O)NCCCN2CCN(c3ccccc3F)CC2)c1C	nt	-9%	nt	-19%
CCOC(=O)c1c(NC(=O)c2ccoc2C)sc(C)c1C	-7	18%	-2	-9%
Cc1ccc2nc(NC(=O)c3ccco3)sc2c1	15	-17%	30*	-79%
CCCNC(=O)OCc1cccnc1Sc1ccc(C)cc1	98*	4%	31*	46%
O=C(Cc1ccccc1)Nc1cccc(N2C(=O)C=CC2=O)c1	15	0.45µM*	-3	?
COc1cc(C(C)=O)ccc1OC(=O)c1cc2cccc(OC)c2oc1=O	-8	-32%	-2	-8%
CCc1ccc(NC(=O)N2CCOc3ccc(Cl)cc32)cc1	nt	24%	nt	18%
CCc1ccccc1NC(=S)NCc1ccc2c(c1)OCO2	8	1%	-4	10%
CC(C)Oc1cccc(C(=O)C2CCCN(C(=O)CCc3cnn(C)c3)C2)c1 (configuration not stated)	66*	4%	52*	6%
N#Cc1ccccc1CSc1nc2ncc(Br)cc2[nH]1	15	-27%	0	-2%
O=C(CCc1ccccc1)NCCCNC(=O)CCc1ccccc1	nt	-3%	nt	-9%
CCOC(=O)c1c(C)oc2nc(C)nc(NCCc3ccc(OCC)c(OCC)c3)c12	nt	-12%	nt	-30%
SMILES	Shiga inhibitor	Sm TGR block	Cycloheximide cs	FMDV inh
COc1ccc(N2C(=O)NC(=O)/C(=C\c3ccc([N+](=O)[O-])s3)C2=O)cc1	15	7.9µM*	5	-29%
CCN1CCC(N(Cc2ccc(F)cc2)C(=O)Nc2cccc(C(F)(F)F)c2)CC1	nt	10%	nt	0%
COC(=O)c1ccccc1NC(=S)NC(=O)COc1ccccc1	24	22µM*	13	-26%
O=C(CCS(=O)(=O)c1ccccc1)N(Cc1cccnc1)c1nc2ccc(Cl)cc2s1	nt	1.1µM*	nt	-14%
CC(C)c1nnc(NC(=O)C2CCN(C(=O)c3ccco3)CC2)s1	40*	-2%	21*	4%
Cc1cccc(-c2cnn(-c3cccc([N+](=O)[O-])c3)c2N)c1	36	-8%	22*	23%
